Laboratory results from PubChem BioAssay AID686979 (National Center for Advancing Translational Sciences (NCATS), 2013).
Where “and” joins values, the source holds several entries; their conditions need not be identical. Equal values may be shown once. Out of some 420,000 compounds screened, about 50,000 (12%) were called active. Not shown: some 26% with an inconclusive outcome. Calls come from the whole dose curve; as a rule, active = well fitted inhibition curve with a large enough effect; inconclusive = small, poorly fitted or top-dose-only effect; inactive = flat fitted curve, though single readings scatter. What follows is part of a selection rich in actives, with near analogues and random picks from the rest. Where a call stands in place of a potency, no number is given.
Potency is the fitted concentration of half-maximal effect.

Assay: qHTS for Inhibitors of human tyrosyl-DNA phosphodiesterase 1 (TDP1): qHTS in cells in presence of CPT; note: nearly all actives have a fitted effect of over 55% in size
Conditions: chicken DT40 Tdp1-/-;hTDP1 cells + 20 nM CPT, ATP luminescence, 48 h; series mostly up to 46.2 µM
Procedure, shortened: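 Chicken DT40 Tdp1-/- cells complemented with human TDP1, 400 cells/well, exposed to compounds plus 20 nM camptothecin for at least 48 h at 37 C; viability read as ATP content by CellTiter-Glo luminescence.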
For `Cc1ccc(S(=O)(=O)N2CCN(C(=O)N3CCOCC3)CC2)c(C)c1`, the Potency was “inactive”. With `CCC(=O)c1ccc(OCC(=O)Nc2ccc(N3CCCCC3)cc2)cc1` the Potency was “inactive”. In the case of `Nc1nonc1-n1nnc(C(=O)N/N=C/c2cc(Br)ccc2O)c1CSC1=NCCS1`, the Potency is reported as 5.8 µM (active). With `CC(=O)Nc1ccccc1OC(C)C(=O)N1CCC(C)CC1` (configuration not stated) the Potency was “inactive”. In the case of `O=C(NC1CCCC1)C(c1ccco1)N(C(=O)c1csnn1)c1ccccc1` (configuration not stated), the Potency is reported as “inactive”. In the case of `CCOC(=O)C1(CCOC)CCN(Cc2cc3ccccc3s2)CC1`, the Potency is reported as 18.4 µM (active). For `O=S(=O)(NCCc1ccncc1)c1ccccc1`, the Potency was “inactive”. In the case of `CC(=O)c1c(OCC(=O)N(C)C2CCCCC2)ccc2c(C)cc(=O)oc12`, the Potency is reported as “inactive”. For `CCCC/C=C/c1cccc2nncn12`, the Potency was “inactive”. In the case of `CC(C)c1nnc(NC(=O)COC(=O)/C=C/c2ccc([N+](=O)[O-])cc2)s1`, the Potency is reported as “inactive”. In the case of `NC(=O)c1nnsc1-c1ccc(-c2snnc2C(N)=O)cc1`, the Potency is reported as “inactive”. In the case of `Cc1cccn2c(=O)nc(SCC(=O)NCc3ccccc3Cl)nc12`, the Potency is reported as “inactive”. In the case of `CC(Oc1ccccc1)C(=O)Nc1c2c(nn1-c1ccccc1)CS(=O)C2` (configuration not stated), the Potency is reported as “inactive”. In the case of `CC(C)CCNC(=O)c1ccc2c(Cl)c3c(nc2c1)CCC3`, the Potency is reported as “inactive”. For `O=C(CCc1c[nH]c2ccccc12)NCCOc1ccccc1`, the Potency was “inactive”. With `CO/N=C(\C(=O)N[C@@H]1C(=O)N2C(C(=O)O)=CCS[C@H]12)c1csc(N)n1` the Potency was “inactive”. With `CCOc1ccc(-n2c(SCC(=O)NCc3ccccc3)nc3n[nH]c(C)c3c2=N)cc1` the Potency was 9.2 µM (active). With `CC(C)Nc1nc(NCCOc2ccccc2Cl)c2sccc2n1` the Potency was 18.4 µM (active). For `C=CCn1c(C23CC4CC(CC(C4)C2)C3)n[nH]c1=S`, the Potency was “inactive”. In the case of `COc1ccccc1OCCCCCCN1CCN(C)CC1`, the Potency is reported as “inactive”. In the case of `COc1ccc(CCn2c(NCCCN3CCOCC3)nc3c2c(=O)[nH]c(=O)n3C)cc1`, the Potency is reported as “inactive”. For `CC1(C)CC(CNCCC(c2ccc(F)cc2)c2ccco2)CCO1` (configuration not stated), the Potency was 25.9 µM (active). In the case of `O=C1CN(C(=O)Nc2ccccc2C(F)(F)F)C(c2ccccc2)c2c(sc3c2CCCC3)N1` (configuration not stated), the Potency is reported as 20.6 µM (active). In the case of `CCOc1ccc(C2C3=C(CCCC3=O)N(CC(=O)O)C3=C2C(=O)CCC3)cc1`, the Potency is reported as “inactive”. In the case of `CC(=O)Nc1ccc(C(=O)N(C2=NC(C)CS2)c2ccc(Cl)cc2)cc1` (configuration not stated), the Potency is reported as “inactive”. In the case of `CCNC(=S)Nc1cccc(Cl)c1C`, the Potency is reported as “inactive”. In the case of `COCCNC(=O)C(c1ccc(C)o1)N(Cc1cccs1)C(=O)c1snc(C(N)=O)c1N` (configuration not stated), the Potency is reported as “inactive”. With `Cc1ccc(NC(=O)c2cc(-c3ccccc3O)n[nH]2)cc1C` the Potency was “inactive”. For `CCCNC(=O)C(CC)n1nc(CC)n2c(cc3oc(C)cc32)c1=O` (configuration not stated), the Potency was 25.9 µM (active). In the case of `Cc1cc(CNC(=O)C2CCC(=O)N(CCc3ccc(Cl)cc3)C2)no1` (configuration not stated), the Potency is reported as “inactive”. In the case of `O=C(Cc1ccccn1)c1ccc(O)cc1O`, the Potency is reported as “inactive”. In the case of `COC(=O)C1(C)CC1(c1ccccc1)c1ccccc1` (configuration not stated), the Potency is reported as “inactive”. For `CCOC(=O)N1CCN(Cc2nc(N)nc(Nc3ccc(C)cc3)n2)CC1`, the Potency was “inactive”. For `Cc1ccc(S(=O)(=O)N2CCN(c3ncnc4ccccc34)CC2)cc1`, the Potency was 461 nM (active) and 1.58 µM (active). In the case of `COc1ccc(OC)c(NC(=O)C2CCCN2S(=O)(=O)c2cccc3nsnc23)c1` (configuration not stated), the Potency is reported as “inactive”. With `CC(C)(C)c1ccc(S(=O)(=O)N2CCN(C(=O)c3ccc4c(c3)C(=O)N(Cc3ccncc3)C4=O)CC2)cc1` the Potency was “inactive”. For `CC(NC(=S)Nc1ccc(OC(F)F)cc1)c1ccc(F)cc1` (configuration not stated), the Potency was 14.6 µM (active). With `Cn1c2ccccc2c2cc(/C=C(\NC(=O)c3ccccc3)C(=O)NCC(=O)O)ccc21` the Potency was “inactive”. With `O=c1ccc(S(=O)(=O)N2CCCC2)cn1Cc1nc(-c2ccccc2)no1` the Potency was “inactive”. With `Cc1cc(C)cc(NC(=O)CCCc2nc(-c3ccccc3Cl)no2)c1` the Potency was “inactive”. For `OC(c1nc2ccc(F)cc2[nH]1)C(O)c1nc2ccc(F)cc2[nH]1` (configuration not stated), the Potency was “inactive”. In the case of `NS(=O)(=O)c1ccc(-c2ccc(/C=C3\SC(=O)NC3=O)o2)cc1`, the Potency is reported as “inactive”. In the case of `Cc1cccc(C)c1NC(=O)C1CCCN1C(=O)OC(C)(C)C` (configuration not stated), the Potency is reported as 11.6 µM (active). For `CC(C)C1CC2=C(C(=O)OC(C)(C)O2)C(c2ccc(F)cc2)O1` (configuration not stated), the Potency was “inactive”. With `NS(=O)(=O)c1ccc(CCNS(=O)(=O)c2cccc3cccnc23)cc1` the Potency was “inactive”. For `CCCN1CCc2nc(N3CCN(C)CC3)ncc2C1`, the Potency was “inactive”. In the case of `Oc1cccc2ccc(/C=C/c3ccc(Br)s3)nc12`, the Potency is reported as “inactive”. In the case of `Cc1c(C(=O)N2CCOCC2)[nH]c2ccc(OCc3ccccc3)cc12`, the Potency is reported as “inactive”. For `CCN(c1ccccc1)S(=O)(=O)c1cccc(C(=O)NCc2ccccc2CN2CCOCC2)c1`, the Potency was 20.6 µM (active). In the case of `CCOC(=O)[C@H]1[C@H]2COc3ccccc3[C@@H]2N2C(=O)CN(Cc3ccccc3)C(=O)[C@@]12C`, the Potency is reported as “inactive”. With `Cc1ccc(Nc2c(-c3ccc(Cl)cc3)nc3sccn23)c(C)c1` the Potency was “inactive”. For `COc1ccc(NC(=O)CN(C)C(=O)Cc2coc3cc(C)c(C)cc23)cc1`, the Potency was “inactive”. In the case of `N/C(=N\OC(=O)Nc1ccccc1)c1ccno1`, the Potency is reported as “inactive”. With `CCOC(=O)c1cccc(NC(=O)CCn2nnc3ccccc32)c1` the Potency was “inactive”. For `CN(C)NC(=O)c1csnc1-c1c(Cl)cccc1Cl`, the Potency was “inactive”. For `COC(=O)C[n+]1cccc2ccccc21`, the Potency was “inactive”. For `O=c1cc(Cl)c2ccccc2n1-c1ccccc1`, the Potency was “inactive”. For `Cn1cc(S(=O)(=O)N2CCN(c3ccc(F)cc3)CC2)c(=O)n(C)c1=O`, the Potency was “inactive”. For `O=C(COc1ccc2c(C(F)(F)F)cc(=O)oc2c1)Nc1ccc2c(c1)OCCO2`, the Potency was “inactive”. For `CCC(C)(C(=O)Nc1ccccc1C)N(C(=O)CNC(C)=O)c1ccc(C)cc1` (configuration not stated), the Potency was “inactive”. For `COc1ccc(OC)c(-c2csc(-c3cccs3)n2)c1`, the Potency was “inactive”. In the case of `COc1cc(NC(=O)c2cc3ccc4cccnc4c3[nH]2)cc(OC)c1OC`, the Potency is reported as “inactive”.
